Data: PubChem BioAssay (NCATS)
“And” between values parts separate entries of the source, which are not always exact repeats. Identical values can stand only once. Inconclusive results are not listed. For some of these results: Potency and affinity values are given separately. The source made the active and inactive calls. Unless noted, no rule for the calls is given here.
For efficacy in this document: 0% is about no effect.

Test: qHTS Assay for Identifying Gametocytocidal Compounds (AID 743244; active = well fitted curve in the direction sought with a large enough effect; an effect the other way counts as inactive or inconclusive;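 also: % is scaled to controls: 0 for no effect and ±100 for the full control effect; actives lower the fluorescent signal which means gametocytes are killed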)
Details: P. falciparum 3D7 stage III-V gametocytes, alamarBlue, 72 h; max response: active compounds read low
How it was run: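 Compounds are pinned into medium, gametocytes (stage III–V, 3D7, 20,000 cells/well) added, and plates held 72 h at 37 °C in 5% CO2. AlamarBlue follows for 24 h before fluorescence reading.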
For `CCc1cc2c(s1)-n1c(C)nnc1CN=C2c1ccccc1Cl`, the max response was 2.24% (inactive). With `COP(=S)(OC)SCN1C(=O)c2ccccc2C1=O` the max response was -4.68% (inactive). In the case of `CC(C)=CC1C(C(=O)OCN2C(=O)C3=C(CCCC3)C2=O)C1(C)C` (stereo not drawn), the max response is reported as 1.71% (inactive). With `C[C@H]1[C@@H]2Cc3ccc(O)cc3[C@@]1(C)CCN2C` the max response was 2.87% (inactive). For `CCN(CC)CCc1c[nH]c2ccccc12`, the max response was 14.8% (inactive). With `C[C@]12CCC(=O)C=C1CC[C@@H]1[C@@H]2CC[C@]2(C)C(=O)CC[C@@H]12` the max response was 5.73% (inactive). With `COc1ccc2c(c1OC)C(=O)O[C@H]2[C@@H]1c2cc3c(cc2CCN1C)OCO3` the max response was 10.8% (inactive) and 14.8% (inactive). With `CCOC(=O)CC(SP(=S)(OC)OC)C(=O)OCC` (stereo not drawn) the max response was 7.01% (inactive) and -6.6% (inactive).

Test: qHTS assay for cell viability of HEK293 cells (AID 743288; active = well fitted curve in the direction sought with a large enough effect; an effect the other way counts as inactive or inconclusive; also: % is scaled to controls: 0 for no effect and ±100 for the full control effect; nearly all actives have a fitted effect of over 50% in size)
Details: ATP luminescence (CellTiter-Glo), 18 h, active compounds read low
How it was run: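 Parental HEK293 cells, 2,000 per well, preincubated at least 5 h at 37 C, then exposed to compounds in DMSO for 18 h at 37 C. Viability by CellTiter-Glo ATP luminescence after 30 min at room temperature.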
With `Clc1ccc(C(c2ccc(Cl)cc2)C(Cl)(Cl)Cl)cc1` the max response was -17.1% (inactive). In the case of `CCC(C)(C)c1ccc(O)cc1`, the max response is reported as 6.76% (inactive) and -11.5% (inactive). For `COP(=S)(OC)SCN1C(=O)c2ccccc2C1=O`, the max response was -19.3% (inactive). For `Nc1ccc([As](=O)(O)O)cc1`, the max response was -4.94% (inactive). For `C[C@]12CCC(=O)C=C1CC[C@@H]1[C@@H]2CC[C@]2(C)C(=O)CC[C@@H]12`, the max response was -2.66% (inactive). In the case of `CCOC(=O)CC(SP(=S)(OC)OC)C(=O)OCC` (stereo not drawn), the max response is reported as -11.8% (inactive) and -13% (inactive) and -16.1% (inactive).

Test: not given
Details: Ebola virus entry assay, green fluorescence channel
For `COc1ccc(C(=O)c2ccccc2)c(O)c1`, the efficacy was 30% (inactive). In the case of `CCN(CC)C(=O)[C@@H]1C=C2c3cccc4[nH]cc(c34)C[C@H]2N(C)C1`, the efficacy is reported as 49.3% (inactive). In the case of `CN1C(=O)NC(=O)C(C)(C2=CCCCC2)C1=O` (stereo not drawn), the efficacy is reported as 10.3% (inactive). In the case of `O=C1OC(c2ccc(O)c(S(=O)(=O)O)c2)(c2ccc(O)c(S(=O)(=O)O)c2)c2c(Br)c(Br)c(Br)c(Br)c21`, the efficacy is reported as 32.9% (inactive). For `Nc1ccc(S(=O)(=O)Nc2ccccn2)cc1`, the efficacy was -13.9% (inactive). For `CCC1(CC)C(=O)C=CNC1=O`, the efficacy was -31% (inactive). With `CN(C)[C@@H]1C(=O)C(C(N)=O)=C(O)[C@@]2(O)C(=O)C3=C(O)c4c(O)cccc4C[C@H]3C[C@@H]12` the efficacy was 167% (inactive). With `CCCCC/C=C\C/C=C\C/C=C\C/C=C\CCCC(=O)NCC(=O)O` the efficacy was -13.8% (inactive). For `COc1ccc(C(=O)c2ccccc2O)c(O)c1`, the efficacy was -11.1% (inactive). For `O=c1c(C2CC(c3ccc(-c4ccc(Br)cc4)cc3)Cc3ccccc32)c(O)sc2ccccc12` (stereo not drawn), the efficacy was 37.1% (inactive). With `Clc1ccc(C(c2ccc(Cl)cc2)C(Cl)(Cl)Cl)cc1` the efficacy was 25.5% (inactive). For `CCC(C)(C)c1ccc(O)cc1`, the efficacy was 13.1% (inactive). In the case of `COC(=O)[C@@H](N)CCCN/C(N)=N/[N+](=O)[O-]`, the efficacy is reported as -11.3% (inactive). For `COc1ccccc1N1CCN(CCCCNC(=O)c2ccc(-c3ccc(C(C)=O)cc3)cc2)CC1`, the efficacy was 25.2% (inactive). In the case of `NNc1ccccc1`, the efficacy is reported as -13.5% (inactive). In the case of `COc1ccc2c(c1)c(CC(=O)OC/C=C(\C)CC/C=C(\C)CCC=C(C)C)c(C)n2C(=O)c1ccc(Cl)cc1`, the efficacy is reported as 62.6% (inactive). With `CCC1(c2ccc(N)cc2)CCC(=O)NC1=O` (stereo not drawn) the efficacy was -15.9% (inactive). With `C#C[C@]1(O)CC[C@H]2[C@@H]3CCC4=CC(=O)CC[C@]4(C)[C@H]3CC[C@@]21C` the efficacy was -17.3% (inactive). With `OCCc1ccccc1` the efficacy was 36.8% (inactive). In the case of `COP(=S)(OC)Oc1ccc(S(=O)(=O)N(C)C)cc1`, the efficacy is reported as -33.6% (inactive). For `CNC(C)(C)Cc1ccccc1`, the efficacy was -14.9% (inactive). For `O=C1O[C@H](CO)[C@@H](O)[C@H](O)[C@H]1O`, the efficacy was 24.7% (inactive). In the case of `CN(c1nccc(=O)[nH]1)C1CCN(c2nc3ccccc3n2Cc2ccc(F)cc2)CC1`, the efficacy is reported as 66.4% (inactive). For `CCc1cc2c(s1)-n1c(C)nnc1CN=C2c1ccccc1Cl`, the efficacy was 22% (inactive). With `COP(=S)(OC)SCN1C(=O)c2ccccc2C1=O` the efficacy was -28.1% (inactive). In the case of `Nc1ccc([As](=O)(O)O)cc1`, the efficacy is reported as -24.9% (inactive). In the case of `COc1ccc(C2CNC(=O)C2)cc1OC1CCCC1` (stereo not drawn), the efficacy is reported as -23.7% (inactive). In the case of `CNC(=O)c1ccccc1Sc1ccc2c(/C=C/c3ccccn3)n[nH]c2c1`, the efficacy is reported as 28.2% (inactive). With `C[C@]12CC[C@H]3[C@@H](CC[C@@]45O[C@H]4C(O)=C(C#N)C[C@]35C)[C@H]1CC[C@H]2O` the efficacy was 26.8% (inactive).
